These results are taken from PubChem BioAssay AID977606 (Broad Institute, 2014).

In all, about 1,500 compounds went through this assay and about 430 (29%) were called active. Only a sample is shown. Results with a measured potency or affinity are listed apart. Values without a mark were called inactive. No rule for the calls is given here.

The assay is described as follows: insulin secretion activators without glucose, dose response, counter-screen for glucose-dependent insulin secretion activators, cell-based, INS-1E, Gaussia luciferase, luminescence, cherry-pick (AID 977606).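 Also: 0% = median of neutral control wells.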 The conditions noted are these: INS-1E Gaussia luciferase insulin secretion, no glucose, 100% = twice neutral-control luminescence; series mostly up to 35 µM; activation: at the top concentration. A general note: A counterscreen serves to expose hits that act by an unwanted route or on another target.
As for `N#Cc1c(-c2ccncc2)cc(-c2ccc(F)cc2)nc1N`, the “activation” value is -5.57%.
As for `Cc1nc(N)c(C#N)c(-c2cccnc2)c1C`, the figure is -19.6%; as for `COc1ccc(Cn2c(=O)c3[nH]cnc3n(-c3ccccc3C)c2=O)cc1`, 14.1%.
For `CC(=O)c1ccc2c(c1)N(Cc1ccccc1)C(=O)C(C)S2` (stereo unspecified), the “activation” value was 12%.
Turning to `Cc1ccccc1NC(=O)c1ccc(OCc2c(C)noc2C)cc1`, the “activation” value is 11.2%.
For `Cc1ccc(OCC(=O)NNC(=O)CCC(=O)Nc2ccc(C)cc2C)cc1`, the “activation” value is 1.3%.
Turning to `COc1ccc(CO/N=C/c2c(C)[nH]c(=O)[nH]c2=O)cc1`, the “activation” value is -0.658%.
Take `CCc1nc2c(nnn2Cc2ccc(F)cc2)c(=O)[nH]1`: the “activation” value is 9.33%.
For the compound `Cc1ccccc1-c1n[nH]c(=S)n1/N=C/c1c(C)nn(-c2ccccc2)c1C`, the “activation” value was 1.57%.
As for `S=c1[nH]nc(-c2ccccc2)n1/N=C/c1c[nH]c2ccccc12`, the figure is 4.19%; as for `CCOC(=O)c1oc2cc(O)cc(C)c2c1C`, -5.39%.
As to `C=CCNc1sc(C(=O)C2CC2)c(N)c1C#N`, the “activation” value was 0.874%.
`Cc1cccc(N2CCN(C(=O)c3cccn4c(=O)c5c(C)c(C)sc5nc34)CC2)c1C`: the “activation” value is 43.9%.
For `Cc1ccc(F)cc1NC(=O)c1sc2ncn(CC(=O)N3CCN(c4ccccn4)CC3)c(=O)c2c1C`, the “activation” value was -27.8%.
Consider `COc1ccc(/C=N/Nc2ncnc3c2[nH]c2ccccc23)c(OC)c1OC`, for which the “activation” value is -2.72%.
Regarding `O=C(CCc1ccccc1)NNC(=O)COc1ccccc1Cl`, the “activation” value was -7%.
`Cn1c(N)c(C(c2ccccc2)c2c(N)n(C)c(=O)n(C)c2=O)c(=O)n(C)c1=O`: the “activation” value is -9.7%.
As for `O=c1cc(Cl)[nH]c(=O)n1Cc1ccccc1`, the figure is 11.3%; as for `O=c1cc(-c2ccncc2)oc2c1ccc1ccccc12`, 23.8%; as for `CC(C)Cn1c(Cc2ccccc2)n[nH]c1=S`, 18.2%.
As for `O=C(O)Cc1ccc(NS(=O)(=O)c2ccc3c(c2)OCCO3)cc1`, the figure is 24.3%; as for `COc1ccc(S(=O)(=O)N(C)CC(=O)Nc2ccc3c(c2)OCCO3)cc1OC`, 16.4%; as for `O=C(NCc1ccccc1)C(c1ccncc1)n1c(=O)c(-c2ccccc2)nc2ccccc21` (stereo unspecified), 28.8%.
Turning to `CN1CCC(N(C)S(=O)(=O)c2ccc(NC(=O)COc3cccc(Cl)c3)cc2)CC1`, the “activation” value is -23.8%.
As for `O=C(COc1ccccc1)Nc1ccccc1C(=O)NC1CC1`, the figure is -7.06%; as for `N#CC1=C(N)Oc2n[nH]c(-c3ccc(F)cc3)c2C1c1cccnc1` (stereo unspecified), 2.56%; as for `COc1ccc(CCNS(=O)(=O)c2cn(C)cn2)cc1OC`, -16.4%.
Consider `NC1=NC[C@H](Cc2ccccc2)N1CCCCC1CCCCC1`, for which the “activation” value was 114%.
As to `CN=C1c2ccccc2CN1c1cccc(C(=O)OC)c1`, the “activation” value was -4.38%.
As for `CSc1ccc(/C=N/N(C)S(=O)(=O)c2ccc(C)cc2)cc1`, the figure is -4.63%; as for `Cc1ccc(S(=O)(=O)/N=C2\CN(C)C(=O)N2C)cc1`, -12.3%; as for `Cc1cc(Br)ccc1NC(=O)CN(C)C(=O)C1CSC2(C)CCC(=O)N12` (stereo unspecified), 9.16%.
Take `Cc1ccc(NC2c3ncccc3C(=O)N2C2CCCCC2)cc1` (stereo unspecified): the “activation” value is 17.3%.
Take `CCSc1nnc(-c2cccnc2)n1-c1ccc(C)c(Cl)c1`: the “activation” value is 5.24%.
For the compound `COc1ccc(CCNC(=O)CCc2nc3ccccc3[nH]2)cc1OC`, the “activation” value is 5.63%.
Turning to `Cc1ccc(-c2cc(C(=O)Nc3nn[nH]n3)c3ccccc3n2)c(C)c1`, the “activation” value is -0.923%.
For `Cc1ccc(-c2nnc3sc(-c4ccncc4)nn23)cc1`, the “activation” value was 27.7%.
With `O=c1c2[nH]cnc2n(-c2ccc(F)cc2)c(=O)n1Cc1ccccc1`, the “activation” value is 10.5%.
As for `COc1ccc(S(=O)(=O)NC2CCCCC2)cc1C`, the figure is 20.3%; as for `Cc1cc(C(=O)NC(C)CCC(C)C)c2ccccc2n1` (stereo unspecified), 13.7%.
As for `O=C(Nc1ccccc1C(=O)N/N=C/c1ccccc1)c1ccco1`, the figure is -6.08%; as for `CONc1nc(NC(C)(C)C)nc(OCC#N)n1`, -9.96%.
For the compound `COc1ccc(CCN(C)C(=O)c2oc3ccccc3c2C)cc1OC`, the “activation” value was -10.6%.
Consider `COc1ccc2oc(C(=O)Nc3nnc(C)s3)c(C)c2c1`, for which the “activation” value was -19.6%.
Take `Cc1ccc(S(=O)(=O)N(CC(=O)Nc2ccc(C)cc2C)C(=O)N2CCN(C)CC2)cc1`: the “activation” value was 7.3%.
On to `CCC(c1nnnn1-c1ccc2c(c1)OCCO2)N1CCc2ccccc2C1` (stereo unspecified), for which the “activation” value is -4.74%.
On to `CCOc1cc(CNc2cccc3[nH]c(C)nc23)ccc1OC`, for which the “activation” value was -6.58%.
With `CCOC(=O)c1cnc2ccc(OCC)cc2c1N1CCN(c2ccccc2)CC1`, the “activation” value was 4.79%.
On to `O=C(Nc1cccnc1)c1cnn2c(C(F)F)cc(C3CC3)nc12`, for which the “activation” value is -8.04%.
In the case of `C[C@@H]1CN([C@H](C)CO)C(=O)Cc2cc(NC(=O)CCCN(C)C)ccc2O[C@H]1CN(C)Cc1ccc(-c2ccccc2)cc1`, the “activation” value was 36.9%.
Regarding `C[C@@H]1CN([C@H](C)CO)C(=O)c2cc(C#CCN(C)C)cnc2O[C@H]1CN(C)S(=O)(=O)c1cn(C)cn1`, the “activation” value is 6.63%.
For `C[C@@H]1CN([C@@H](C)CO)C(=O)c2cccc(NC(=O)Nc3ccc(C(F)(F)F)cc3)c2O[C@H]1CN(C)Cc1ccc(Cl)c(Cl)c1`, the “activation” value was 29.3%.
As for `C[C@H]1CN([C@@H](C)CO)C(=O)c2ccccc2-c2ccccc2CO[C@@H]1CN(C)Cc1ccc(Cl)c(Cl)c1`, the figure is 33.1%.
As to `C[C@@H]1CN([C@@H](C)CO)C(=O)CCCn2nncc2CO[C@H]1CN(C)Cc1ccccc1`, the “activation” value is 6.88%.
Consider `C[C@@H]1CN([C@H](C)CO)S(=O)(=O)c2ccc(-c3ccc(C#N)cc3)cc2O[C@H]1CN(C)C`, for which the “activation” value is 0.541%.
Take `C[C@H]1CN([C@@H](C)CO)C(=O)c2ccccc2-c2ccccc2CO[C@@H]1CN(C)Cc1cccc(C(F)(F)F)c1`: the “activation” value was 1.11%.
